Data: PubChem BioAssay (NCI)
Compounds without any hit were thinned out: in the full panel of roughly 83,000, 20% have a hit.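 Single-dose data. Exposure time 48 hours. Values below 10 considered active.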 Activity calls are given as the source filed them.

Legend:
Assay in all cases: NCI-60 one-dose screen, 48 h (100 = growth as untreated, 0 = no growth, -100 = all killed)
Settings in all cases: 10 µM unless noted
[1] = test system: MOLT-4 leukemia
[2] = test system: SR leukemia
[3] = test system: RPMI-8226 leukemia
[4] = test system: OVCAR-8 ovarian
[5] = test system: OVCAR-5 ovarian
[6] = test system: OVCAR-4 ovarian
[7] = test system: SK-OV-3 ovarian
[8] = test system: IGROV1 ovarian
[9] = test system: OVCAR-3 ovarian
[10] = test system: HS 578T breast
[11] = test system: NCI/ADR-RES ovarian
[12] = test system: T-47D breast
[13] = test system: BT-549 breast
[14] = test system: MDA-MB-435 melanoma
[15] = test system: SW-620 colon
[16] = test system: MCF7 breast
[17] = test system: HCT-116 colon
[18] = test system: HCC-2998 colon
[19] = test system: KM12 colon

Measured: growth

CC1(C)C=Cc2c(ccc3c2[N+]([O-])=C2C3=C[C@@]34NC(=O)[C@]5(CCCN5C3=O)C[C@@H]4C2(C)C)O1
inactive: [1] 28.7% | [2] 15.4% | [3] 24.6% | [4] 42.7% | [5] 56.6% | [6] 43.5% | [7] 85.5% | [8] 55.6% | [9] 25% | [10] 90.8% | [11] 54.6% | [12] 53.2% | [13] 39.8% | [14] 47.3% | [15] 12.9% | [16] 17.9% | [17] 17.4% | [18] 78.1% | [19] 47.5%

CCOP(=O)(OCC)C(=O)N(CC)CC
inactive: [1] 114% | [2] 91.2% | [3] 89.2% | [4] 96.1% | [5] 111% | [6] 96.5% | [7] 104% | [8] 112% | [9] 109% | [10] 101% | [11] 102% | [12] 96.3% | [13] 95.1% | [14] 97.8% | [15] 99.6% | [16] 95.2% | [17] 104% | [18] 110% | [19] 98.2%

O=C/C=C/c1ccco1
inactive: [1] 98.9% | [2] 99.4% | [3] 102% | [4] 100% | [5] 101% | [6] 105% | [7] 96.1% | [8] 106% | [9] 110% | [10] 107% | [11] 109% | [12] 107% | [13] 104% | [14] 106% | [15] 104% | [16] 96% | [17] 90% | [18] 106% | [19] 97.6%

c1ccc2c(c1)sc1ccccc12
inactive: [1] 104% | [2] 105% | [3] 103% | [4] 101% | [5] 95.7% | [6] 105% | [7] 104% | [8] 98.2% | [9] 116% | [10] 104% | [11] 99.4% | [12] 112% | [13] 96.7% | [14] 92.8% | [15] 106% | [16] 102% | [17] 96.6% | [18] 97.3% | [19] 103%

O=[N+]([O-])c1ccc2scc3c4ccccc4nc-3c2c1
inactive: [2] 15.9% | [7] 45.8% | [11] 10.7% | [13] 22.7% | [18] 95.7%
active: [1] -11.7% | [3] -29.5% | [4] -62.3% | [5] -77.1% | [6] -88.5% | [8] -59% | [9] -99% | [10] -2.07% | [12] -24.3% | [14] -2.05% | [15] -76.4% | [16] -64.6% | [17] -98.7% | [19] 1.98%

COc1cc(-c2ccc(N)c(OC)c2)ccc1N
inactive: [1] 173% | [2] 143% | [3] 96.5% | [4] 114% | [5] 94.4% | [6] 104% | [7] 105% | [8] 120% | [9] 104% | [10] 105% | [11] 105% | [12] 96.4% | [13] 95.6% | [14] 107% | [15] 100% | [16] 99.8% | [17] 112% | [18] 124% | [19] 101%
